# The source made the active and inactive calls.
# Columns and labels:
# [1] = system: Plasmodium falciparum Sir2 (PF13_0152, Sir2A); assay: pfSir2 binders on small-molecule microarrays, primary screen, biochemical, small-molecule microarray, 635 nm fluorescence (AID 1098); settings: small-molecule microarray binding, fluorescence 635 nm; higher = more signal;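 further: score merges spot fluorescence intensity with its signal-to-noise ratio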
# [2] = small-molecule microarray binders of probe aDKK1, primary screen, biochemical, biotinylated probe, 635/667 nm fluorescence (AID 1099); settings: higher = more signal;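 further: score merges 667nm spot fluorescence with signal to noise across triplicate slides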
# [3] = small-molecule microarray binders of probe aCHRDL2, primary screen, biochemical, biotinylated probe, 635/667 nm fluorescence (AID 1100); settings: higher = more signal
# [4] = splicing luciferase reporter signal modulators, primary screen, spliceosome inhibition project, cell-based, HEK293, splice +/- reporter (AID 1101); settings: luminescence, 24 h, higher = more signal, called active from +8 up or from −8 down;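 further: HEK293 cells carrying a splicing-competent luciferase reporter gene; test concentration not given here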
# [5] = target: Fibroblast growth factor 10 (Homo sapiens) (UniProt O15520); assay: FGF10 binders on small-molecule microarrays, primary screen, biochemical, small-molecule microarray, 635 nm fluorescence (AID 1102); settings: FGF10 binding, fluorescence 635 nm, higher = more signal
# Sequence of Fibroblast growth factor 10 (Homo sapiens) (O15520 whole entry, looked up): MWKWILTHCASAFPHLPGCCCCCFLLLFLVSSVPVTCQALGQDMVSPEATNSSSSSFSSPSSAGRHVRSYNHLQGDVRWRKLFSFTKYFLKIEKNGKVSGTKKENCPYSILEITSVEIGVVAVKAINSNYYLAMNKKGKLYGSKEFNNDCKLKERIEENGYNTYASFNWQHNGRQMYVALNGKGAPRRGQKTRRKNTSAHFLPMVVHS
# [6] = system: glycogen synthase kinase-3 (GSK3A per assay name; protocol says GSK3B); assay: GSK3 binders on small-molecule microarrays, primary screen, biochemical, small-molecule microarray, 635 nm fluorescence, GSK3A (AID 1103); settings: small-molecule microarray binding, fluorescence 635 nm; higher = more signal; further: the record names both GSK3A and GSK3B
# [7] = target: Epidermal growth factor receptor (Homo sapiens) (UniProt P00533); assay: EGFR binders on small-molecule microarrays, primary screen, biochemical, small-molecule microarray, 635 nm fluorescence (AID 1104); settings: EGFR binding, higher = more signal;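 further: score merges 667 nm emission intensity with spot signal to noise over triplicate slides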
# Sequence of Epidermal growth factor receptor (Homo sapiens) (P00533 whole entry, looked up): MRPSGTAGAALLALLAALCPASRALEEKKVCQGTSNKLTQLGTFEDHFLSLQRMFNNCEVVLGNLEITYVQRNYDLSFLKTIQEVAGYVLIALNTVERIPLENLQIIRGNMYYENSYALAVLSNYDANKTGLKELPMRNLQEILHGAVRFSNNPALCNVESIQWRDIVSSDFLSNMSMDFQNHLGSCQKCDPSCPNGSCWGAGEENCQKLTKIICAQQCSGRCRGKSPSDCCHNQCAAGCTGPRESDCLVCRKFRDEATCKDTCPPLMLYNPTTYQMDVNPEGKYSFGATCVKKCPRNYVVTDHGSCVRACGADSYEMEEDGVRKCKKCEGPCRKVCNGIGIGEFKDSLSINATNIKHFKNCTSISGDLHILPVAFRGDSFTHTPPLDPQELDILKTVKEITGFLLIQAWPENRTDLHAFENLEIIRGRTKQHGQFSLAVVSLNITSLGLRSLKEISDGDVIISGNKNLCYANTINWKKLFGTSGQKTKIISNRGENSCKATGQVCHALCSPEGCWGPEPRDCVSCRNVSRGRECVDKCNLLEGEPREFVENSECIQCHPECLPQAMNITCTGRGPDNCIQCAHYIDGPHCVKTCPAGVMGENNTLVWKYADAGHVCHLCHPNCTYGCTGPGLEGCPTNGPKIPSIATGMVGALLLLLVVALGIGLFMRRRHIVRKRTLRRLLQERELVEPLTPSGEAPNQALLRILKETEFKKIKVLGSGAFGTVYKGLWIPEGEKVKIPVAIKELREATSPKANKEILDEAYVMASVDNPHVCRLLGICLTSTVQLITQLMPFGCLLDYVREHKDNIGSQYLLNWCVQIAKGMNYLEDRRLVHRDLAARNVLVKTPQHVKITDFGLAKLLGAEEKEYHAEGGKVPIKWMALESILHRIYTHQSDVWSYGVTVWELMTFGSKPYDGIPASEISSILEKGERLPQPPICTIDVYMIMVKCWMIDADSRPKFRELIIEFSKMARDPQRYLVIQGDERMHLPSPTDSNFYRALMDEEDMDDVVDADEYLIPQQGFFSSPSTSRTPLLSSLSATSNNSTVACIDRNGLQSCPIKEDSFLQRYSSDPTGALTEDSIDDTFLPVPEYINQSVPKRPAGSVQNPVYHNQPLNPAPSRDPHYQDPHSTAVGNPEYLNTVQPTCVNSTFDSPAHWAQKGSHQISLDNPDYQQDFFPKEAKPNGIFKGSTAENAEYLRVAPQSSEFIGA
# [8] = target: Follistatin-related protein 3 (Homo sapiens) (UniProt O95633); assay: FSTL3 binders on small-molecule microarrays, primary screen, biochemical, small-molecule microarray, 635 nm fluorescence (AID 1105); settings: FSTL3 binding, higher = more signal;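 further: score merges emission near 667 nm and signal to noise per printed spot across three slides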
# Sequence of Follistatin-related protein 3 (Homo sapiens) (O95633 whole entry, looked up): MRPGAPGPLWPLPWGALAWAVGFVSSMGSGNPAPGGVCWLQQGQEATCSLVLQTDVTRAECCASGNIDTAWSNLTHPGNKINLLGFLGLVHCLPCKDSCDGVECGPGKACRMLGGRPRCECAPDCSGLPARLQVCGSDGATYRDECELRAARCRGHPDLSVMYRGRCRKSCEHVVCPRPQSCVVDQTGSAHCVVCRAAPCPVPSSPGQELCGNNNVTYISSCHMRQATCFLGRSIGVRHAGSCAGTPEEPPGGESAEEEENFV
# [9] = target: Dickkopf-related protein 1 (Homo sapiens) (UniProt O94907); assay: DKK1 binders on small-molecule microarrays, primary screen, biochemical, small-molecule microarray, 635 nm fluorescence scan (AID 1106); settings: DKK1 binding, higher = more signal;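 further: score merges emission near 667 nm with signal to noise over three replicate slides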
# Sequence of Dickkopf-related protein 1 (Homo sapiens) (O94907 whole entry, looked up): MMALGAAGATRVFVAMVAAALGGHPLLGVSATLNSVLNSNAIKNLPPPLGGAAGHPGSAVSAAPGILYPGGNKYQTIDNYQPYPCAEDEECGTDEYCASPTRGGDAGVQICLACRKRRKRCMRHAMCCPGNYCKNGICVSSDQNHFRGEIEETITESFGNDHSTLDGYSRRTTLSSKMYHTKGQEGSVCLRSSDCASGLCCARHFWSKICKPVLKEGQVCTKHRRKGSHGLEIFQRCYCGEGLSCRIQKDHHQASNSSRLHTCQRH
# [10] = system: Inhibin beta A chain (activin A); assay: INHBA (activin A) binders on microarrays, primary screen, biochemical, small-molecule microarray, 635 nm fluorescence scan (AID 1107); settings: small-molecule microarray binding, higher = more signal;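 further: mouse activin A protein probed at 4.33 µg/mL on printed slides; score merges bound-protein fluorescence near 667 nm with spot signal-to-noise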
# [11] = system: Human papillomavirus type 1a protein E7 (residues 44-93); assay: HPV1a E7 fragment binders on microarrays, primary screen, biochemical, small-molecule microarray, residues 44-93, 635 nm fluorescence (AID 1108); settings: small-molecule microarray binding, fluorescence 635 nm; higher = more signal;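 further: E7 fragment applied at 1 µg/mL in TBST for 1 h at 4 C; score combines spot fluorescence with its signal to noise ratio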
# [12] = modulators of HCV replicon luciferase signal, primary screen, HCV replication inhibitor project, Huh7 cells, luciferase reporter (AID 1109); settings: 48 h, higher = more signal;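 further: huh7 hepatoma cells harbouring a luciferase neomycin HCV replicon reporter; luciferase luminescence as measure of HCV replicon replication; test concentration not given here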
# [13] = target: Left-right determination factor 2 (Homo sapiens) (UniProt O00292); assay: LEFTY2 binders on small-molecule microarrays, primary screen, biochemical, small-molecule microarray, 635 nm fluorescence scan (AID 1110); settings: LEFTY2 binding, higher = more signal
# Sequence of Left-right determination factor 2 (Homo sapiens) (O00292 whole entry, looked up): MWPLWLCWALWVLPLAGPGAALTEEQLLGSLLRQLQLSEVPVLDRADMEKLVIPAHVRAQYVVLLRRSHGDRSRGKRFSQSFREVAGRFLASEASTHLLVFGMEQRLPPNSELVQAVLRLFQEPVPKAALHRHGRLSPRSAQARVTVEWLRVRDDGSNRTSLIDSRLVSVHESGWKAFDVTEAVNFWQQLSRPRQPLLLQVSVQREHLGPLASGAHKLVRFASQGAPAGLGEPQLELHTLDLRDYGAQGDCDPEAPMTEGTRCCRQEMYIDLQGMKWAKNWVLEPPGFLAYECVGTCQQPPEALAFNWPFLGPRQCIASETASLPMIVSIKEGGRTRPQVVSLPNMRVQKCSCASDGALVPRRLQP
# [14] = target: Calmodulin-1 (Homo sapiens) (UniProt P0DP23); assay: CALM1 binders on microarrays, EGTA buffer, profiling panel, biochemical, small-molecule microarray, Cy5-labelled CALM1 (AID 1111); settings: Cy5-CALM1 binding fluorescence, higher = more signal;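 further: labelled calmodulin applied in Tris saline Tween buffer holding calcium plus EGTA and DTT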
# [15] = target: Calmodulin-1 (Homo sapiens) (UniProt P0DP23); assay: calcium-bound CALM1 binders on microarrays, profiling panel, artefact control for SMM control-protein annotation, biochemical, small-molecule microarray, Cy5-labelled CALM1, plus calcium (AID 1112); settings: Cy5-CALM1 binding fluorescence, higher = more signal;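 further: score merges spot fluorescence with signal to noise from triplicate slides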
# [16] = small-molecule microarray binders of probe aWnt5a, primary screen, biochemical, biotinylated probe, 635/667 nm fluorescence (AID 1113); settings: higher = more signal;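 further: score merges 667 nm fluorescence intensity with signal-to-noise per printed feature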
# [17] = small-molecule microarray binders of probe aShh, primary screen, biochemical, biotinylated probe, 635/667 nm fluorescence (AID 1114); settings: higher = more signal;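 further: probe is biotin-labelled aShh protein from a stem cell growth factor screen; measures binding of labelled protein to compounds printed on the slide; score merges feature fluorescence at 667 nm with signal-to-noise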
# [18] = small-molecule microarray binders of probe aNog, primary screen, biochemical, biotinylated probe, 635/667 nm fluorescence (AID 1115); settings: higher = more signal;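 further: probe is biotinylated aNog protein used at 0.15 µg/mL for 1 h at 4 C; z-score combines 667 nm fluorescence of each spot with its signal to noise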
# [19] = target: Torsin-1A-interacting protein 1 (Homo sapiens) (UniProt Q5JTV8); assay: LAP1 binders from COS7 cell lysate, primary screen, small-molecule microarray, 635/667 nm fluorescence (AID 1116); settings: COS7-hLAP1 lysate binding, 635 nm fluorescence, higher = more signal
# Sequence of Torsin-1A-interacting protein 1 (Homo sapiens) (Q5JTV8 whole entry, looked up): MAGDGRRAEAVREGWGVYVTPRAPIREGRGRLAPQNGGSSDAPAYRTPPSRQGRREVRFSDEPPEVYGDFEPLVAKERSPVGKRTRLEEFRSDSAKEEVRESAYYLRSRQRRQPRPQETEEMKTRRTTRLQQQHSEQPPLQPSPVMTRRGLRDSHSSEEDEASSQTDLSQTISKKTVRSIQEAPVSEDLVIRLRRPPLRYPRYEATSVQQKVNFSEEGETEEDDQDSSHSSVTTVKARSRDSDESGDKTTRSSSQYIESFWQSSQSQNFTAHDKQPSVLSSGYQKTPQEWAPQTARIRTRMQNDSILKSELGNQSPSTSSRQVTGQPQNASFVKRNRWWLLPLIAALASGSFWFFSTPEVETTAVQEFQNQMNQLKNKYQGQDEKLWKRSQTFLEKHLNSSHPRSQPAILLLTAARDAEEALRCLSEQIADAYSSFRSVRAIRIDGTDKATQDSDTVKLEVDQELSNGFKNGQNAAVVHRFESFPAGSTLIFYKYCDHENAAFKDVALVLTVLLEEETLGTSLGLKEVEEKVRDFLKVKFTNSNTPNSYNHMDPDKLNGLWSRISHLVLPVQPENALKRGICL
# [20] = target: Alpha-bungarotoxin (Bungarus multicinctus) (UniProt P60615); assay: alpha-bungarotoxin binders on microarray, profiling panel, artefact control for SMM control protein annotation, biochemical, small-molecule microarray, Alexa647 label, 635/667 nm fluorescence (AID 1117); settings: alpha-BTX-A647 binding fluorescence, higher = more signal
# Sequence of Alpha-bungarotoxin (Bungarus multicinctus) (P60615 whole entry, looked up): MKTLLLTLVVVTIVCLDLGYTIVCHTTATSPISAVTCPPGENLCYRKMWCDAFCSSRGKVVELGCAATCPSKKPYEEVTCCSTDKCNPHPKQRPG
Structure (SMILES),composite z-score [1],composite z-score [2],composite z-score [3],z-score [4],composite z-score [5],composite z-score [6],composite z-score [7],composite z-score [8],composite z-score [9],composite z-score [10],composite z-score [11],z-score [12],composite z-score [13],composite z-score [14],composite z-score [15],composite z-score [16],composite z-score [17],composite z-score [18],composite z-score [19],composite z-score [20]
C=CC[C@]1(C(=O)NCCCOC)N=C(c2ccc(OCCCO)cc2)O[C@H]1c1ccccc1,1.08,0.107,1.05,-0.318 (inactive),-0.418,0.94,-1.69,-0.0778,-1.13,-0.112,1.44,-1.53,-0.916,0.287,-0.484,0.108,-0.0626,0.328,1.03,-0.0901
COC(=O)[C@@]1(Cc2ccccc2)[C@H]2c3cc(C(=O)N4CCCC4)n(Cc4ccc(C(F)(F)F)nc4)c3C[C@H]2CN1C(=O)c1ccccc1,1.28,0.568,1.02,-0.434 (inactive),0.881,1.32,0.0424,1.1,-0.269,0.634,1.46,-2.59,-0.208,1.96,0.836,0.288,1.36,1.48,0.658,1.56
CCOC(=O)C[C@H]1[C@H](OC(=O)c2cc3ccccc3oc2=O)[C@@H](NC(=O)C2CCCCC2)c2cc(OCCCO)ccc2N1C(=O)Cc1ccc(OC)cc1,0.199,0.0483,0.0801,0.0427 (inactive),1,0.469,0.193,0.397,0.447,0.6,0.612,-0.938,0.304,0.126,-0.182,0.0633,0.42,0.23,0.404,0.25
CC#CCO[Si](C#CCCCCCC)(C(C)C)C(C)C,1.5,-0.32,1.21,0.176 (inactive),-2.46,-0.719,-2.07,-2.09,-3.48,-2.74,-0.321,0.158,-3.37,-0.626,1.01,-0.275,-0.304,-0.417,-0.438,0.0016
COCC1=C([C@H](O)CCc2ccccc2)[C@H](CO)n2c(=O)n(-c3ccccc3)c(=O)n2C1,-0.285,-0.412,-0.39,-1.12 (inactive),-0.187,-0.295,0.445,-0.41,0.353,0.785,-0.253,-0.482,0.292,-0.357,-0.764,-0.175,-0.0553,-0.0927,-0.103,-0.349
CC(C)c1ccc(NN2C(C(O)C(C)C)C=CC3C(=O)N(c4ccccc4)C(=O)C32)cc1 (stereo not given),1.06,1.26,1.14,0.437 (inactive),0.651,1.31,0.389,0.926,-0.103,0.496,0.713,2.43,0.136,2.1,0.721,0.168,0.998,1.8,0.817,1.49
COC(=O)C1=CC(CCCO)=CC(C2CC2)N(Cc2cccc(OC(F)(F)F)c2)C=C1C(=O)OC (stereo not given),1.19,0.0765,0.234,0.449 (inactive),0.107,-0.363,-0.659,0.315,-0.59,0.674,1.43,-1.46,-0.724,0.302,0.364,0.0077,-0.0035,0.374,-0.302,0.0939
CCCCN1CC=CC23O[C@@H]4C=CCOC(=O)[C@@H]4[C@H]2C(=O)N(C(CO)C(C)C)[C@@H]3C1=O (stereo not given in full),-0.662,-0.353,-0.476,-0.116 (inactive),-0.372,-0.13,-0.759,0.0236,0.185,0.843,-0.321,-1.23,-0.383,-0.782,-0.828,-0.173,-0.138,-0.381,-0.457,-0.843
C=CC[C@@]12N=C(c3ccc(OCCCO)cc3)O[C@@H]1c1ccccc1N(Cc1ccccc1)C2=O,1.55,1.36,1.08,-1.37 (inactive),1.26,1.34,0.657,1.48,0.904,1.12,0.598,-2.27,0.657,0.792,0.355,0.127,-0.114,1.1,1.16,0.858
COc1ccc([Si](C)(C)[C@@H]2[C@@H](CCO)O[C@]3(C(=O)N(Cc4ccccc4)c4ccc(N5C(=O)c6ccccc6Oc6ccccc65)cc43)[C@H]2C)cc1,0.0104,-0.171,0.462,-1.28 (inactive),-0.673,-1.02,-1.04,-0.398,-0.328,-0.0458,-0.175,-4.15,-0.75,0.417,0.925,-0.208,-0.0605,-0.0541,-0.361,0.367
COc1ccc(NN2C(C(O)c3cc(C(F)(F)F)cc(C(F)(F)F)c3)C=CC3C(=O)N(C4CCCCC4)C(=O)C32)cc1 (stereo not given),1.12,1.28,0.751,-1.08 (inactive),0.37,0.977,0.0981,0.384,-0.292,0.639,0.258,-1.79,-0.0774,1.66,0.0635,0.485,0.611,1.82,1.06,0.698
